Most compounds without a hit are left out; they make up all but 3.8% or so of the library.
Gli-Sufu antag: antagonists of Gli-Sufu signaling | inhibition, % at 5 µM | AID 588413 | Sufu-KO-LIGHT fibroblasts, Gli luciferase reporter luminescence | 340,000 compounds, 0.74% hits;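 active = inhibition above about 55%, limit read from the data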;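 note: 0% = DMSO-treated cells and 100% = wells with medium but no cells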
Jurkat NFkB inh: lowers PMA/ionomycin-induced NF-kB signal in Jurkat cells | PMA/ionomycin-induced NF-kB luciferase reporter, luminescence | inhibition, % at 4 µM | 330,000 compounds, 0.53% hits; in the data active = inhibition above about 50%
Mdm2 MdmX PPI: inhibitors of human Mdm2/MdmX interaction; SaOS-2 split-luciferase Mdm2/MdmX complementation, luminescence; inhibition, % at 8 µM; 330,000 compounds, 3% hits; O15151+Q00987;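 active = inhibition of at least 50% at 8 µM in the primary screen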
Target sequence (O15151 whole entry, looked up): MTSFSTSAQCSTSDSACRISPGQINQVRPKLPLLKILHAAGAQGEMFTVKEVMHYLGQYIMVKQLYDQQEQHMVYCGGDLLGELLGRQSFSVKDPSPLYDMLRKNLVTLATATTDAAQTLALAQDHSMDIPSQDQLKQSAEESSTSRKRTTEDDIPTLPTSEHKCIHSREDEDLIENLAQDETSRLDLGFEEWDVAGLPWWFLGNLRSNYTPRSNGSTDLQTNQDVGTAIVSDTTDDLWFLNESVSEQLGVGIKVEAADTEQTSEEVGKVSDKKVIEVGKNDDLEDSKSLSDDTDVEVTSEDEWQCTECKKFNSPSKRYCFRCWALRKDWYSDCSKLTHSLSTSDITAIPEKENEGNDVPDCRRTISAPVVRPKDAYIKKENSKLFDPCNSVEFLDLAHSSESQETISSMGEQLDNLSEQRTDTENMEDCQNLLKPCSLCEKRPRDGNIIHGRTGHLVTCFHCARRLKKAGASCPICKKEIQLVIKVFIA
Target sequence (Q00987 whole entry, looked up): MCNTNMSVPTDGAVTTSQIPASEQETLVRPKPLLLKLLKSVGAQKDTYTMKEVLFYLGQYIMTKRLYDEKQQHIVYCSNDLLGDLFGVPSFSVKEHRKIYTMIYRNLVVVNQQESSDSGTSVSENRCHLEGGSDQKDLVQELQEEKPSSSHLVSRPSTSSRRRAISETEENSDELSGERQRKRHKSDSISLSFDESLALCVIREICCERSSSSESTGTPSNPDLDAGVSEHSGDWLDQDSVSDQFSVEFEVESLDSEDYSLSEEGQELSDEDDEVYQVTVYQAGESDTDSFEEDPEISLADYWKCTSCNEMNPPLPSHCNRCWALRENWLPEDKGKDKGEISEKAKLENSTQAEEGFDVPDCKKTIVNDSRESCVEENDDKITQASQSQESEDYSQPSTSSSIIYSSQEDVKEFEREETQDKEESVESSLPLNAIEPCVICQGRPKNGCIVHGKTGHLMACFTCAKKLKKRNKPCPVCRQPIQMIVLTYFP
Shn3 3UTR inh: reduces Shn3 3'UTR luciferase signal in osteoblasts | inhibition, % at 12.5 µM | Clone20 osteoblast Shn3 3'UTR firefly luciferase, 24 h | 360,000 compounds, 0.52% hits;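 active = mean inhibition of at least 75% with every replicate also reaching 75%; inconclusive = mean inhibition at least 75% but some replicate below; inactive = mean inhibition below 75%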;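 note: 0% = median of neutral control wells and 100% = pilot-screen positive control compound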
697 NFkB inh: lowers PMA/ionomycin-induced NF-kB signal in 697 B cells; 697 B-cell NF-kB luciferase reporter, 16 h; inhibition, % at 4 µM; 330,000 compounds, 0.33% hits; in the data active = inhibition above about 35%
Mdm2 MdmX conf: human Mdm2/MdmX binding inhibition, confirmed | shares compounds with Mdm2 MdmX PPI | inhibition, % at 8 µM | luminescent assay | 10,000 compounds, 55% hits; in the data active = inhibition above about 40%
FLuc counter: full-length luciferase inhibition in Mdm2/MdmX counter-screen; shares compounds with Mdm2 MdmX PPI; SaOS-2 full-length luciferase counterscreen, luminescence; inhibition, % at 8 µM; 6,200 compounds, 77% hits;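 active = mean inhibition at 8 µM reaching about 37%, which flags the compound as non-specific, limit read from the data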;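 note: p53-null SaOS-2 cells with luciferase driven by a doxycycline-inducible promoter; compound on cells about two nights before reading with doxycycline added after day one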
Starred values were filed as active, the others as inactive; ? = inconclusive; · = no result shown.

SMILES	Gli-Sufu antag	Jurkat NFkB inh	Mdm2 MdmX PPI	Shn3 3UTR inh	697 NFkB inh	Mdm2 MdmX conf	FLuc counter
C=CCn1c(Sc2ncc([N+](=O)[O-])s2)n[nH]c1=O	-1	19	66*	5	-3	88*	56*
Cc1ccc(C(=O)N2C(CC(=O)Nc3ccc(Cl)cc3)C(=O)NC3CCCCC32)cc1 (centres undefined)	5	25	54*	17	15	55*	25
CN(C)S(=O)(=O)Nc1ccccc1F	-10	-1	12	7	5	·	·
COC(=O)c1cc(NC(=O)Nc2cccc(Cl)c2)ccc1Cl	-22	-37	88*	1	10	43*	96*
COc1ccc(O)c(/C=N/NC(=O)c2cccc(N3CCCC3=O)c2)c1	7	14	55*	69	-14	57*	56*
Cc1onc(C(=O)N2CCN(Cc3ccccc3)CC2)c1[N+](=O)[O-]	11	0	21	-26	12	·	·
COc1ccc(C(=O)Nc2ccc(Cl)c(S(=O)(=O)Nc3ccccc3OC)c2)cc1	19	10	7	72	-36	·	·
COc1cc(-c2cc(-c3ccc(F)cc3)nc(N)c2C#N)ccc1O	18	14	71*	12	0	52*	56*
c1ccc(CNc2c(-c3cccc(SC4CCCCC4)c3)nc3ccccn23)cc1	29	-15	71*	90*	-19	-1	·
O=C(CCCn1c(=O)[nH]c2ccc(Br)cc2c1=O)NCc1ccc(Cl)cc1	1	-5	12	0	14	·	·
CC(Oc1ccc(Br)cc1)C(=O)Nc1ccc(N2CCOCC2)cc1N1CCOCC1 (centres undefined)	19	12	-12	-7	-7	·	·
COc1ccccc1/C=C/C(=O)OCC(=O)Nc1ccc(Cl)cn1	0	5	55*	-7	-11	51*	60*
CCCCN1CC(O)=C(c2nc(-c3ccc(Br)cc3)cs2)C1=N	4	2	80*	15	0	53*	63*
CCOc1ccccc1/C=N/Nc1ccccc1[N+](=O)[O-]	-21	-41	-55	-63	-25	·	·
c1cc(SC2CCCCC2)cc(-c2nc3cnccn3c2NC2CCCCC2)c1	0	1	89*	23	-34	29	·
CCN(CC)S(=O)(=O)c1cccc(NC(=O)CCNC(=O)NC23CC4CC(CC(C4)C2)C3)c1	25	1	25	45	-12	·	·
CC(C)(CN1CCNCC1)NS(=O)(=O)c1ccc(Cl)cc1	6	-8	61*	34	8	25	·
CC(=O)c1c(C)[nH]c(C(=O)Nc2cccc(S(=O)(=O)N3CCCC3)c2)c1C	6	1	70*	-31	30	20	·
CCCn1c(NC(=O)c2ccc(Cl)c(S(=O)(=O)N3CCCC3)c2)nc2ccccc21	-2	6	81*	91*	-8	69*	43*
COc1ccc(CCn2c(C)cc(C(=O)CCl)c2C)cc1OC	3	14	74*	11	10	27	·
Cc1ccc(-c2csc3ncnc(SCC(=O)c4ccc5c(c4)OCCO5)c23)cc1	5	-13	20	0	2	·	·
CCOc1ccc(N2CC(C(=O)Nc3nnc(C4CCCCC4)s3)CC2=O)cc1 (centres undefined)	-8	4	0	2	4	·	·
CC(=O)Cc1nsc(NC(=O)c2cccc(F)c2)n1	-42	-1	-3	-34	-19	·	·
CS(=O)(=O)c1ccc2nc(NC(=O)Nc3ccc(Cl)cc3)sc2c1	-3	1	50*	16	6	23	·
CCC(NC(=O)NCc1ccc2c(c1)OCO2)(C(F)(F)F)C(F)(F)F	-8	0	3	17	14	·	·
SMILES	Gli-Sufu antag	Jurkat NFkB inh	Mdm2 MdmX PPI	Shn3 3UTR inh	697 NFkB inh	Mdm2 MdmX conf	FLuc counter
CCc1cccc(C)c1NC(=S)N(CCCN1CCOCC1)Cc1cccnc1	2	-2	-1	7	-1	·	·
COc1cc2ccccc2cc1C(=O)NNC(=O)c1ccccc1O	·	3	56*	19	-23	48*	40*
O=C(Nc1ccc(F)cc1)Nc1nnc([C@@H]2C[C@H](O)[C@@H](CO)O2)s1	·	·	·	14	·	·	·
CC(C)(C)OC(=O)C[C@@H]1C/C=C\C[C@@H](CC(=O)N(CCO)Cc2ccccc2)C(=O)NC[C@H](c2ccccc2)OC1=O	7	4	60*	15	24	40*	71*
C/C(=N\NC(=O)c1c(Br)c(C)nn1C)c1ccc(NC(=O)C(C)Oc2ccc(Cl)cc2C)cc1 (centres undefined)	9	-14	62*	7	4	9	·
CCCS(=O)(=O)c1c(S(=O)(=O)CCC)c2c(C)cccn2c1C(=O)N/N=C/c1cc(O)cc(O)c1	25	6	58*	62	-32	57*	37*
COc1ccc(-c2cc(C(F)(F)F)nc(SCC(=O)Nc3ccc4c(c3)OCO4)n2)cc1	1	11	44	4	3	·	·

Screening data deposited in PubChem by several laboratories.
